# Bioassay records deposited in PubChem BioAssay by several laboratories.
# Calb FLC – C. albicans growth modulation with fluconazole; growth inhibition, % (no concentration beside the values); actives 0.57% (n = 300,000); AID 1979; C. albicans CaCi-2 (fluconazole-resistant clinical isolate) + fluconazole, Alamar Blue growth, 48 h;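 active means growth inhibition above about 58% in most replicates, limit read from the data, passing the limit was not always enough; inconclusive means exactly half the replicates above a set limit; inactive means most replicates below a set limit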;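 further: all wells also contain fluconazole at 8 µg/ml as a sub-toxic cotreatment; 0% = median of DMSO wells and 100% = median of geldanamycin control wells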
# Cardio protect – modulators protecting cardiomyocytes from myocardial damage; H9c2 cardiomyocytes, H2O2 injury protection, ATPLite, 2 h; protection from H2O2 cell death, % at 20 µM; actives 0.63% (n = 360,000); AID 588492;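 active means compounds giving at least 50% protection of heart cells from peroxide-induced death in the single-dose screen, raw or plate-pattern-corrected value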;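 further: 0% = DMSO wells with peroxide and 100% = DMSO wells without peroxide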
# PHOSPHO1 inh – blocks human PHOSPHO1 phosphatase activity; Q8TCT1; recombinant PHOSPHO1, absorbance phosphatase assay; inhibition, % at 13.3 µM; actives 1.1% (n = 290,000); AID 1565; in the data active means inhibition above about 60%
# Efflux pump mplx – inhibitors of Candida antifungal efflux pumps expressed in yeast. actives 0.44% (n = 330,000). inhibition, % at 10 µM. S. cerevisiae Candida pump triplex, Nile Red efflux;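 active means plate passing quality check with inhibition over a set limit, or well fluorescence over plate mean plus 4 SD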;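 further: Nile Red retained in pooled yeast measured as flow cytometry median fluorescence; 0% = buffer negative control and 100% = Enniatin B positive control; higher means more Nile Red kept so more efflux inhibition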
# Cl transport mod – modulators of human KCC2 chloride dependent transport; Q9H2X9; KCC2 cells, thallium flux FluoZin-2 fluorescence; B-score of Tl+ flux slope (higher = more flux/activation; lower = inhibition) at 10 µM; actives 2.2% (n = 190,000);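 active means thallium flux slope and its plate-corrected score both differing from the plate sample mean at a set confidence after two filtering rounds, in either direction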;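 further: slope of fluorescence scaled to starting intensity during 10 to 20 s after thallium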
# Target sequence (Q9H2X9 whole entry, looked up): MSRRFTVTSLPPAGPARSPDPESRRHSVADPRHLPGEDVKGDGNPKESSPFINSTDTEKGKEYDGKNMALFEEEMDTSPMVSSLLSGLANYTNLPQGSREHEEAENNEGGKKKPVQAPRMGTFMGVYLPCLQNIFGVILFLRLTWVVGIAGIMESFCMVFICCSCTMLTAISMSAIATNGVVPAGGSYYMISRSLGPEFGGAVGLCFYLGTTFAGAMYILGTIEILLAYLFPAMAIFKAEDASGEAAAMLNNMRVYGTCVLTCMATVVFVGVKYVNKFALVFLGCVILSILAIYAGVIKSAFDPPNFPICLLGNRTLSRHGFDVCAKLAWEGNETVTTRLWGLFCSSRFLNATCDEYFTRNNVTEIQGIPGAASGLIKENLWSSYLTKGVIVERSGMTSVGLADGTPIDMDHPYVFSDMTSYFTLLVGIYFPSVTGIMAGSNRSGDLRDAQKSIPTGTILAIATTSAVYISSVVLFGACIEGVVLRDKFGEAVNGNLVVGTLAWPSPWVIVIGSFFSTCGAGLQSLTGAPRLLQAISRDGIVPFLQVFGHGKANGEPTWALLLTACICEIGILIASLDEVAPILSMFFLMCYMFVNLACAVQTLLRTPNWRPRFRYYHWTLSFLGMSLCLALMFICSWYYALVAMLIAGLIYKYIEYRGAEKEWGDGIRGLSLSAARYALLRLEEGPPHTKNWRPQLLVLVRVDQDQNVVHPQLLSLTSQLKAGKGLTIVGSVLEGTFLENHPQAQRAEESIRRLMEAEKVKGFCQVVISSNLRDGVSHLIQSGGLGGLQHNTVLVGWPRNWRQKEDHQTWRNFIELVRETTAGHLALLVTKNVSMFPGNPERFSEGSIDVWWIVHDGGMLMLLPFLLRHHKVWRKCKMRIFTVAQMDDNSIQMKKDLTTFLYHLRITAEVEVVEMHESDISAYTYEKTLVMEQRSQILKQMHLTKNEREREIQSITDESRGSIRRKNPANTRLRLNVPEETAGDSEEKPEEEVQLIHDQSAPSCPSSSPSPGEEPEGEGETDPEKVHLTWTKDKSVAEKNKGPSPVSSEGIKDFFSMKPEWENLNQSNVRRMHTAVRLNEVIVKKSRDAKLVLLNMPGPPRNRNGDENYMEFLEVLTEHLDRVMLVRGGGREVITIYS
# Numbers without * were called inactive; ? = inconclusive; . = not tested or not shown. Shown are actives, neighbours in structure and some others; about 3.3% of the full set was active somewhere.
SMILES,Calb FLC,Cardio protect,PHOSPHO1 inh,Efflux pump mplx,Cl transport mod
CC(=O)N1CCc2cc(S(=O)(=O)CCC(=O)NCCc3ccc(Cl)cc3)ccc21,-4,-10,65*,0,.
COc1ccc(CCCNC(=O)C2(C)Cc3c(-c4ccc(NC(C)=O)cc4)ccnc3O2)cc1 (centres undefined),.,64*,.,.,.
CCn1c(=S)[nH]c2sc3c(c2c1=O)CCCC3,67,1,-145,0,.
C=CCn1c(=S)[nH]c2sc3c(c2c1=O)CCC3,?,3,12,.,31*
COc1ccc2[nH]c3c(c2c1)CCN1C(=O)C(CC(=O)NCCCn2ccnc2)C[C@H](C(=O)N2CCOCC2)[C@@]31C (some centres undefined),.,-2,.,0,.
CCc1cc2c(=O)n(CCC(C)C)c(=S)[nH]c2s1,38,9,-65,0,73*
COc1ccccc1N1CCN(c2ccc3c(c2)S(=O)(=O)c2cccc(C(=O)NCc4cccc(F)c4)c2C3=O)CC1,.,38,.,.,.
CCOC(=O)c1c(NC(=O)CSc2nc3ccc(C)cc3[nH]2)sc2c1CC(C)(C)NC2(C)C,-4,-10,.,0,.
Cc1nc(C(F)(F)F)ccc1C(=O)N1CCC(C)(C(=O)O)C1 (centres undefined),.,3,.,.,.
CCCc1cc(-c2n[nH]c(=S)n2C(C)c2ccccc2)cs1 (centres undefined),0,-4,83*,0,7.6*
Cc1c(C(=O)N2CCC(Cc3ccccc3)CC2)cccc1[N+](=O)[O-],48,-8,8,0,-2.3
CCOc1ccc(CCNC(=O)c2cc3c(C)nccc3[nH]c2=O)cc1OCC,-2,72*,-13,0,-2.5
Cn1cc(/C=N/Nc2ccccc2)c2ccccc21,101*,-9,-18,0,0.2
O=c1[nH]c(SCc2n[nH]c(=S)n2-c2ccccc2)nc2sc3c(c12)CCC3,3,62*,85*,5,-1.2
CCN(CC(=O)Nc1cccc(C#N)c1)CC(=O)Nc1cccc(OC)c1,-7,9,63*,0,-0.75
CC(C)(C)CC(C)(C)NC(=S)Nc1ccc2nc(-c3ccccn3)c(-c3ccccn3)nc2c1,-21,-10,96*,0,-2.8
O=C(Cn1nc(C(=O)O)c2ccccc2c1=O)c1c[nH]c2ccccc12,1,57*,40,0,.
O=C(N/N=C/c1ccccc1O)c1ccncc1,-19,59*,.,0,.
C=C1c2ccccc2NC(=O)N1c1ccc(C)cc1,-6,9,6,0,.
Cc1ccccc1Nc1scc(-c2ccc(Cl)cc2)[n+]1-c1ccccc1C,5,-11,40,.,-0.41
CN(C(=O)COC(=O)/C=C/c1cccs1)c1c(N)n(Cc2ccccc2)c(=O)[nH]c1=O,7,7,.,0,.
CC(=O)c1ccc(NC(=O)CN(c2c(C)cccc2C)S(C)(=O)=O)cc1,4,-7,44,0,.
COc1cc(-c2cc(C(=O)N3CCN(c4ccccn4)CC3)c3ccccc3n2)cc(OC)c1OC,-17,65*,.,0,.
Cc1cnc(NC(=O)Nc2ccc(OCc3ccccc3)cc2)c(Br)c1,-6,-6,33,0,.
Cc1ccc2c(c1)N(C)/C(=C/c1cccc[n+]1CCO)S2,-2,-13,22,0,.
SMILES,Calb FLC,Cardio protect,PHOSPHO1 inh,Efflux pump mplx,Cl transport mod
CCOC(=O)c1c(C=O)c2sc(C)cc2n1C,1,3,28,0,-1.3
S=C(NCCc1ccccc1)N1CCCC1,8,-1,.,0,.
COc1cc2c(=O)n(Cc3ccco3)c(=O)n(CC(=O)c3ccc(Br)cc3)c2cc1OC,-26,13,4,0,-0.71
O=c1oc2ccccc2cc1-c1csc(Cc2nc(-c3ccc(Br)cc3)cs2)n1,3,-14,-3,0,.
O=[N+]([O-])c1ccc(O)c(Nc2ncnc3ccc(Br)cc23)c1,85*,-23,51,0,-2.6
CC(=O)Nc1cc(-c2ccc(C(=O)N3CCOCC3)cc2)cn2c(-c3ccccc3)cnc12,.,5,.,.,.
Cc1ccc(-c2nnc(CSc3nc(C(C)C)nc4sc(C)c(C)c34)o2)cc1,-2,-20,-22,0,9.1*
CCCSC1=N/C(=C\C=C\c2ccco2)C(=O)S1,-12,5,90*,0,-0.25
Cc1ccc(N(C(=O)Cn2nnc(-c3ccccc3)n2)C(C(=O)NC2CCCCC2)c2ccccn2)cc1C (centres undefined),-22,-3,-4,0,0.3
Cc1cc(C(=O)CSc2nnnn2-c2ccc(O)cc2)c(C)n1Cc1ccc2c(c1)OCO2,8,10,-10,0,-0.99
COc1cccc(/C=N/Nc2ncnc3c2ncn3Cc2ccccc2)c1O,-4,60*,2,0,0.34
